# Measured values reported in PMC7819943, “Rice protein-binding microarrays: a tool to detect cis-acting elements near promoter regions in rice”.
# Whole data set: some 35,000 sequences, median “fluorescence intensity (a.u.)” near 10,000, cut for the highest 2% near 52,000. Only a selection was taken, and the highest values are over-represented in it overall.
# Biological target: T1, OsWOX13 (Oryza sativa, UniProt Q5QMM3 1-267)
# T1 sequence: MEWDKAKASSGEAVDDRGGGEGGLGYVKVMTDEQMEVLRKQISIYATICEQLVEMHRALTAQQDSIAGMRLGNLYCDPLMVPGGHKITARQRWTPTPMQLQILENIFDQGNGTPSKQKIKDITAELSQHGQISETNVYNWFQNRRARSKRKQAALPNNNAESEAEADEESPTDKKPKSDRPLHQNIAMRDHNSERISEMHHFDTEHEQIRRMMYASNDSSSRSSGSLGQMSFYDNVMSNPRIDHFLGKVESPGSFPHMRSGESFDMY
# Assay: protein-binding microarray (RPBM); PBS, 2% BSA, 51.3 ng/ul salmon testes DNA, 50 uM zinc acetate, 200 nM TF, 25 C, 1 h; high values mean tight binding
# Details: protein: recombinant; tags: N-terminal polyhistidine and DsRed monomer fusion (pET32a); label: CyDye5-dUTP incorporated in the synthesized complementary strand; 3' TTTTT single-stranded linker to array surface; dsDNA, one strand shown
# How it was run: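 Transcription factors were each fused at the N-terminus to a polyhistidine tag plus DsRed and expressed in E. coli BL21-CodonPlus before Ni–NTA purification. Binding to a double-stranded custom Agilent array was carried out with 200 nM protein at 25 °C for 1 h in PBS, 2% BSA, salmon testes DNA and 50 µM zinc acetate. The binding signal is per-feature fluorescence intensity, in arbitrary units, on an Axon 4000B scanner.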
row,Sequence,binding signal
1,GGTGTGTTTATAATTAATATACAGATTGTGTCACATTGTTCGGAGTCACCTAGTGCAG,8600 fluorescence intensity (a.u.)
2,GATTAGGTTAATTGAGATCTGCCTTGCTCTGCTCTGCTCGCGGAGTCACCTAGTGCAG,21500 fluorescence intensity (a.u.)
3,GTGTAATTACACTATAATTGCACTATAATTATATCTGTCACGGAGTCACCTAGTGCAG,61500 fluorescence intensity (a.u.)
4,GCGGATTAATTACTACTGGGCTGGCATTCTGATCACTTTGCGGAGTCACCTAGTGCAG,25400 fluorescence intensity (a.u.)
5,TCTGATTGAACGAGTTTACAGATTGAGAAAGCACGCGTCACGGAGTCACCTAGTGCAG,53800 fluorescence intensity (a.u.)
6,ATTCCTAAAATTATATGAATTTATGAGAAATTACGTAATGCGGAGTCACCTAGTGCAG,4300 fluorescence intensity (a.u.)
7,AATAAAAGATTATCATATCTAAATAGAAGATATACCATCTCGGAGTCACCTAGTGCAG,4160 fluorescence intensity (a.u.)
8,CCGTCGCCTGATGGAGCAGAATCGTGAAACACGTTGTAAGCGGAGTCACCTAGTGCAG,57800 fluorescence intensity (a.u.)
9,CTCCGATTAATGTGGAAATTTCTAACCTCTACAGCGAACGCGGAGTCACCTAGTGCAG,6190 fluorescence intensity (a.u.)
10,TTCCAACCAATCATAACCCAATAAGAGCAAAATGGAAAACCGGAGTCACCTAGTGCAG,4060 fluorescence intensity (a.u.)
11,ACACTAACAAATCAATTTTCTCTACCCACCACTCCTGAATCGGAGTCACCTAGTGCAG,8890 fluorescence intensity (a.u.)
12,CTCATGATTTACGGCTGCTGGCCGCCGGGCTATTTAACCACGGAGTCACCTAGTGCAG,10900 fluorescence intensity (a.u.)
13,AGATGATTGATTTTCAGGTGATGAACAGGGTTACTGTTTTCGGAGTCACCTAGTGCAG,63000 fluorescence intensity (a.u.)
14,AAAGGGATGAGATTGAAGCAATTCCCGTGACTAGAAAACGCGGAGTCACCTAGTGCAG,3320 fluorescence intensity (a.u.)
15,ACTTAATTGGATAGATAAATTTAAGTTATATTTAATATGGCGGAGTCACCTAGTGCAG,64900 fluorescence intensity (a.u.)
16,CCTGTTGATTGGTTAGCCCAGCCCATGATGTAGCCCATGACGGAGTCACCTAGTGCAG,38200 fluorescence intensity (a.u.)
17,GTGATTGATATCGATTCTGATTGATGCCTTTGCCTGGTACCGGAGTCACCTAGTGCAG,57000 fluorescence intensity (a.u.)
18,TTGACATCATCATTGACGTGATAGATATAGTATATTAGACCGGAGTCACCTAGTGCAG,17000 fluorescence intensity (a.u.)
19,TGCTAATGACTGATTAATTAGGCTTAATAAATTTGTCTCGCGGAGTCACCTAGTGCAG,64800 fluorescence intensity (a.u.)
20,GCTATGATTGTCTTTAGGGTATCTAATAATTGTGGTTTGACGGAGTCACCTAGTGCAG,21700 fluorescence intensity (a.u.)
21,ATCTAAGCTCATCTCAACCAATCACAACCATCGTTGATTTCGGAGTCACCTAGTGCAG,3410 fluorescence intensity (a.u.)
22,ATTAATTAAAATCGCGCCCAATTAATCATTTAATCCATCCCGGAGTCACCTAGTGCAG,40700 fluorescence intensity (a.u.)
23,GCATAGATTATTATGCAGAAAGTTCATGTATATGACCAGCCGGAGTCACCTAGTGCAG,6640 fluorescence intensity (a.u.)
24,ATCTTTAATTTTGATATTTAATTTTAATCATTGGAAAGGGCGGAGTCACCTAGTGCAG,25000 fluorescence intensity (a.u.)
25,AGGGAATTTTATGATTTGCATTGGTGCTGAGGTCAAACCCCGGAGTCACCTAGTGCAG,7180 fluorescence intensity (a.u.)
26,AAGCCAATTAAACAACCAGATACTCAAGTTATAACATAATCGGAGTCACCTAGTGCAG,3700 fluorescence intensity (a.u.)
27,TGGATTAATTTCTCCTCTTCTCTTCCTCCCGTTTATAATACGGAGTCACCTAGTGCAG,6370 fluorescence intensity (a.u.)
28,TAGCTAGATTGATAATGTACATATATGAATTTGTATGCGACGGAGTCACCTAGTGCAG,55500 fluorescence intensity (a.u.)

row,Sequence,binding signal
1,TTTTAATTACTGATCTTCTTACAATTGCTTTTATGCTGTCCGGAGTCACCTAGTGCAG,19700 fluorescence intensity (a.u.)
2,ATAATTAGTACCTTATAATAAGTAGCACAATCTTCGTGTTCGGAGTCACCTAGTGCAG,7900 fluorescence intensity (a.u.)
3,ATTAAAACTTAATTAAATATACTAATAGCTTTCTCATTTTCGGAGTCACCTAGTGCAG,7350 fluorescence intensity (a.u.)
4,TCGCCAATGATTGATCGCCTCATTCCCTCCTCCTCCTCCTCGGAGTCACCTAGTGCAG,57300 fluorescence intensity (a.u.)
5,GGAATTAATTAATGAATCACGTAGGCTACCTGGGTTGAAGCGGAGTCACCTAGTGCAG,45800 fluorescence intensity (a.u.)
6,CAAAATTTGAAGTTTGATTGAAATTGGTACGATGTGATGGCGGAGTCACCTAGTGCAG,62400 fluorescence intensity (a.u.)
7,TTAATTATTTTGCTGACATGATTTGTTTTCATTTCGTTGACGGAGTCACCTAGTGCAG,24100 fluorescence intensity (a.u.)
8,TGTAATCTATCAAGAATCCATTACTGAGACACAAATGCATCGGAGTCACCTAGTGCAG,4280 fluorescence intensity (a.u.)
9,CAGATGTGACTGGTATATATTGAAAGGTGCGAGGCACTGGCGGAGTCACCTAGTGCAG,9620 fluorescence intensity (a.u.)
10,TTGGAAGTTTGATTGAAATTGGAACGATGTGACGGGAAAGCGGAGTCACCTAGTGCAG,23300 fluorescence intensity (a.u.)
11,GAAAATTAGTAGAGAACTAATTAGGGATAAAGTCATTATTCGGAGTCACCTAGTGCAG,13000 fluorescence intensity (a.u.)
12,AATAATTTTCTTTTGTCACACTGTTTCTTCTCTAATCTATCGGAGTCACCTAGTGCAG,5890 fluorescence intensity (a.u.)
13,TTTCCATTAATAAATTGAAACATATTGAACTAGATCGTTCCGGAGTCACCTAGTGCAG,15600 fluorescence intensity (a.u.)
14,TATTAAGAATTAGATTAGGATTAGGATTGTGTCAATGTTCCGGAGTCACCTAGTGCAG,4860 fluorescence intensity (a.u.)
15,AATCATTTAAAACATTGATTTTATTTGACGATAAAACTAGCGGAGTCACCTAGTGCAG,4690 fluorescence intensity (a.u.)
16,CCCTTAATTAATTAAAACCGGTCACAGTATGTCCTTTAATCGGAGTCACCTAGTGCAG,41300 fluorescence intensity (a.u.)
17,CATTTGCTAATGATGGATTAATTAGGCTTAATAAATTTGTCGGAGTCACCTAGTGCAG,19900 fluorescence intensity (a.u.)
18,TTGTTGATAACCGATAATTTGGTAAATTATTGATTTTATTCGGAGTCACCTAGTGCAG,19900 fluorescence intensity (a.u.)
19,AGAAATTGTGTGATTTATTGTAGTGTGTAGAAATTTATAGCGGAGTCACCTAGTGCAG,11700 fluorescence intensity (a.u.)
20,ATGCTTTGATTGAAATCAAGTACTCTGAAGCTAGTCATTCCGGAGTCACCTAGTGCAG,56700 fluorescence intensity (a.u.)
21,CCATAATTTTGCAAAGACATCAAACCAAATAAAACCAATGCGGAGTCACCTAGTGCAG,6680 fluorescence intensity (a.u.)
22,CGTAATTGTTTAGTTGCAAAAGGATAAGCACCAAACCAAACGGAGTCACCTAGTGCAG,12400 fluorescence intensity (a.u.)
23,TTTGATTAATTCAGTGCTTCCTTCCCGTTACATTACACTGCGGAGTCACCTAGTGCAG,54000 fluorescence intensity (a.u.)
24,CTTAATTAGCATGAAACACAAGTAGTATATGATTACACCACGGAGTCACCTAGTGCAG,33100 fluorescence intensity (a.u.)
25,ATTAGCAATTAATTAATTATTAATTGGATAATTAATCACTCGGAGTCACCTAGTGCAG,64800 fluorescence intensity (a.u.)
26,ATATGATCGTATAATTAAATGAGATCATGATTAAGTGGAGCGGAGTCACCTAGTGCAG,16400 fluorescence intensity (a.u.)
27,AAGATTTAATTGTTACGAACACAACGGCGTAATCGGATCGCGGAGTCACCTAGTGCAG,36000 fluorescence intensity (a.u.)
